Assay results reported in article PMC13494018.

B1: d8r1_design_ppi_502_dldesign_0_cycle1_af2pred (protein)
chain: SLEELVAKAEKYLKEAAKLSPASLAPSVANALAGITEAAKVSPKAAYNLAKSFLDYVKKNGTAEAAKEAEKALEELEKAAK
B2: d8r1_design_ppi_423_dldesign_0_cycle0_af2pred (protein)
chain: SEFDKNMELLKEAGAAISELTARARAEADAAAAEGPDAVRAVAAERIEEARRITEELGEKSSLKESFRGMAERTARTIEAYAAAVIA
B3: d8r1_design_ppi_638_dldesign_0_cycle1_af2pred (protein)
chain: GDARALRRAADNLARRALEELAAQTATAARAAEVAALLEAGRTEGAAKLAEAAALAAADPLLARAGAYLAAAADFLALAEREE
B4: d8r1_design_ppi_569_dldesign_0_cycle0_af2pred (protein)
chain: EPSPRVQALLHVGRAAATLIAASGTEAGRAAAAELARLAFEAAASSPEEGQKLLEEALARADEVAAGLPADAAAAVRAHLEAALAAMK
B5: d8r1_design_ppi_93_dldesign_0_cycle1_af2pred (protein)
chain: ENKSIAQGLLKAMKAAYEQAKKSGKAAQLKATAEAAKAAAKKAKELGDEETAKELEKLAKEAKELAEKAAAAAA
B6: d8r1_design_ppi_1319_dldesign_0_cycle1_af2pred (protein)
chain: AAAEELKTLAAESIGLIDQAEKALKAGTDELNYLKLVAASARKLGPEIAKLVTAALKAAKAGDKETALKYLKEARKLAEKIAA
B7: d8r1_design_ppi_414_dldesign_0_cycle0_af2pred (protein)
chain: MEEELKKIKELGKKAAKLAEEEGEEGFKKAIAELEKAAAEAAKGEKAKELQKLVGQGIIDVGKAAYKKEEKKEEELAK
B8: d8r1_design_ppi_1325_dldesign_0_cycle0_af2pred (protein)
chain: SSGKEKAAEYRAKADALAAQESPETQAQLRALAERVLKAAEEGVEALAKAAAEAAAFGAATSPTAQAAAREAIAAGVAL
B9: d8r1_design_ppi_955_dldesign_0_cycle0_af2pred (protein)
chain: LYAELAARVRAIMAAAGMSPREADTVAAFALAAAADPELEEAMREKMRKAAGPEFEPAVEEAIALAREAAAAL
B10: d8r1_design_ppi_1206_dldesign_0_cycle1_af2pred (protein)
chain: SPAAQWAALDADLKQARELAKKAKEVGNEEEAKKVEAALKKAEAAAAAARADPSLYHEARRAVGEAQVEALKVISKG
B11: d8r1_design_ppi_353_dldesign_0_cycle1_af2pred (protein)
chain: TAAAKAAADAALANLQAFLDVVVAADPQNIARVEKAAQIAISGGKVLAAQHPEVADYAAGAATAAAQAAVDRAKALAAA
B12: d8r1_design_ppi_1240_dldesign_0_cycle1_af2pred (protein)
chain: DDATLKQAAALIAEGQAAAAQATTDPAYAAKAKEAYKKAGEVYPESSEFFNIAGEKTAQAALDKYKAAQAAAAAAAA
B13: d8r1_design_ppi_863_dldesign_0_cycle0_af2pred (protein)
chain: SRAERLIEEAERLAKEAKEAAKRVADSPVAPRAKALADATEAFAKGLKAAAAAGGSMEDQEALLRAARNTAEAAKILAEEAEAARAA
B14: d8r1_design_ppi_156_dldesign_0_cycle0_af2pred (protein)
chain: MEEEREREEERRREARRMAQALENAAEAVAARAAAASPAEQPALARAAESLAAAAKVLQKEDPELGAAVEKRAEAILAEIRAR
B15: d8r1_design_ppi_149_dldesign_0_cycle0_af2pred (protein)
chain: DEAAEIFAKALDEMDKKVKEAKEEVKKALEEGEKKDPEEAKKKAKEIIEKAIKELKEIAEKAAKKVPKLGPAAKATAEATAKVLK
B16: d8r1_design_ppi_371_dldesign_0_cycle0_af2pred (protein)
chain: SAEKAALLAQGKAYFATAKAAAAAAIKLKEAGGSEKTVQALIEQAKAAGEKATALFEAYDPELGKKVKEEVDALLAAAKA
B17: d8r1_design_ppi_429_dldesign_0_cycle1_af2pred (protein)
chain: AAAALAAAAAEGAIELAEYQVEIGNLEAARAFVEGALRAAARADPATAAELRARARAVLEEAERRHKERLEA
B18: d8r1_design_ppi_246_dldesign_0_cycle1_af2pred (protein)
chain: ADPEAAARARAAAAVAGATELLKANPANTPAFAAANAEALADSPAAPEAKAAMAKIAAEAEKAAAARKAAEEAAK
B19: d8r1_design_ppi_655_dldesign_0_cycle1_af2pred (protein)
chain: DDNKAAANAAKTGGNSSNERAKKLLAAGIASGDKALIAQAATLFANAATLYAFANAKTGPEYQANVDAAKANQAAANAALA
B20: d8r1_design_ppi_991_dldesign_0_cycle0_af2pred (protein)
chain: AAAALTAAVAASIKGLAELARKAIDDKSVVKAAANAAKSAAALDKALGKEMSKKLEEAAKKSPEEAVKTIEEVAAKVAAAAAA
B21: d8r1_design_ppi_1493_dldesign_0_cycle0_af2pred (protein)
chain: EEEKKKLREEAIKLAKKAAEIAKKSENAKEVIEEIEKAIKYLEEGDYEKAAKELAKAGRLADPEARGYINRALLKVGEAK
B22: d8r1_design_ppi_36_dldesign_0_cycle0_af2pred (protein)
chain: REEVRAKLEAAAAALREVDPVAGEGFRRLAELAFSGEVNGAWAALASLLEHYLPAAEAHDPELGAIVAEAREAALEEWERIQAE
B23: d8r1_design_ppi_1305_dldesign_0_cycle0_af2pred (protein)
chain: ARAEELAEALLAKAKELSKLPMGEAAKAAAAEARALAEQDPETALAAAELAYKRASEDPSVSSKVRALLGAALGAATQQLAAQKAAA
B24: d8r1_design_ppi_1316_dldesign_0_cycle1_af2pred (protein)
chain: SAVAKAAAAAAAAAKKALASHPAIGAAVARSIELGKLEEAAAFATAAAKALIGEEAGEALGKELDKLVAAAKAAA
B25: d8r1_design_ppi_480_dldesign_0_cycle1_af2pred (protein)
chain: SAAAATEAKAKAWAAEIIAAAKADPAAAAALATEVVATASEEEIRTLLNILAQQAFKSPDGLTALTAVSAAVAARYA
B26: d8r1_design_ppi_640_dldesign_0_cycle0_af2pred (protein)
chain: SEEEEKKAEYLKKAGAAASRAGKVAAANAGNPEIQALAKKAAKALNEAFASNVEEAKKKAEEVEKLAAEAEALAA
B27: d8r1_design_ppi_41_dldesign_0_cycle1_af2pred (protein)
chain: RGEEILKKAKEAATRALQLASKDPSLLPLALKALALASEAGYAIAHEGVEKGEELAEKAEKLTEEIEKLAE
B28: d8r1_design_ppi_479_dldesign_0_cycle1_af2pred (protein)
chain: AELAKEAKELAEKGIADPSKAPEAAREIAELFAEAVKKGDNEAAAEAHAELSRIYAANPEAGREGHILAAQLMSKYAVES
B29: d8r1_design_ppi_1379_dldesign_0_cycle1_af2pred (protein)
chain: SAAAGAAVAAAGIAAMRAGAAADGLAGARAAAREAARAAMALFRKDPDAGAAALAALDAAWAAISAALAA
B30: d8r1_design_ppi_1471_dldesign_0_cycle0_af2pred (protein)
chain: MDDSFGKNVIIDAEREIKRFEEAAKKAEEEDKEVAKEIKKIAEEIKKEAEKIKKGEGKLEHSKKALEAMSKGARLVAEFKAK
B31: d8r1_design_ppi_1220_dldesign_0_cycle1_af2pred (protein)
chain: AEERAEELAKEAFKLLSEAAKAAATATTEEQVKKGEELAEKAKKLAEELLKEDPSKKGLSEGIKRAAEKVKKAAEEKKKEL
B32: d8r1_design_ppi_636_dldesign_0_cycle0_af2pred (protein)
chain: DYMDALAAMLKAAAEARALAAAGGDAAAIEAALAKAKELGEEAGKLKGESAKGFAEKVIANVEATIAAAKAARAA
B33: d8r1_design_ppi_679_dldesign_0_cycle0_af2pred (protein)
chain: AAAAARAAIVDETIARIRAELASRPSLAAFAESVLRRGLALGNEAEAARNVAAMLEAAGATAAAAVAREAAARIEAL
B34: d8r1_design_ppi_429_dldesign_0_cycle0_af2pred (protein)
chain: AAAARAAAAAEGAIAAAKLAGESGNLEALKAFVEAAHAAAAKADPATAAALKAKADATLEAAKKAFKEKEEA
B35: d8r1_design_ppi_988_dldesign_0_cycle1_af2pred (protein)
chain: SEAAMAAAIAAAHAAAQAVVAADPAAAPFARALMSYAMLAVSDPAAGLAGLAAVAEAAAAAGAAAMAAVAAATRAALAAAHA
B36: d8r1_design_ppi_302_dldesign_0_cycle1_af2pred (protein)
chain: DEEEGKKSALKAAETARRLAEEAAKQAKEKAADPALAKKYVAKAKAYAKAAEDIAKGFPDNAEIKAAAKEAKKAAQQAKEALKA
B37: d8r1_design_ppi_306_dldesign_0_cycle0_af2pred (protein)
chain: DAARRAKAEALLKQAKEDFKKFAEQAKKEGPSVLKALKNINESVAEHLKKLDPELGEELKKYGEELIKKAEE
B38: d8r1_design_ppi_699_dldesign_0_cycle0_af2pred (protein)
chain: AAVAAAAAAGKAAIEKIEKAAKEAEKINKESGKALKSLAEQAKKLLAEGIANPATRDAKLAGVNNIAAGAETLAKALKEEKA

The binders below were run against PDL1, Q9NZQ7.
PDL1, Q9NZQ7, sequence (Q9NZQ7 whole entry): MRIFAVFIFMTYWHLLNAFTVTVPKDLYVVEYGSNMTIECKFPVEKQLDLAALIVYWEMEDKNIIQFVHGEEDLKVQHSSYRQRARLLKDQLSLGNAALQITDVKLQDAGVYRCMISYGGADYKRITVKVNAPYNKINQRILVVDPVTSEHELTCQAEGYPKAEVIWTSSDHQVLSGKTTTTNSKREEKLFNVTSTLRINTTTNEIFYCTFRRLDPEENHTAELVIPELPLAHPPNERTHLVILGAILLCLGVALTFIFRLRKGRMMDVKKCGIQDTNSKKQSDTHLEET

Binding in a display sort, inactive:
B1 not found, B2 not found, B3 not found, B4 not found, B5 not found, B6 not found, B7 not found, B8 not found, B9 not found, B10 not found, B11 not found, B12 not found, B13 not found, B14 not found, B15 not found, B16 not found, B17 not found, B18 not found, B19 not found, B20 not found, B21 not found, B22 not found, B23 not found, B24 not found, B25 not found, B26 not found, B27 not found, B28 not found, B29 not found, B30 not found, B31 not found, B32 not found, B33 not found, B34 not found, B35 not found, B36 not found, B37 not found, B38 not found
